Source: PubChem BioAssay (The Scripps Research Institute Molecular Screening Center)
MsrA inh: bovine MsrA inhibition; purified bovine MsrA, absorbance read-out; 360,000 compounds, 0.75% hits; AID 651718; inhibition, % at 15.5 µM; in the data active means inhibition above about 4.5%;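 further: 0% = vehicle wells with enzyme and 100% = reference inhibitor wells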
MsrA act: activators of bovine methionine sulfoxide reductase A; activation, % at 10.6 µM; purified bovine MsrA, absorbance read-out; AID 602163; 360,000 compounds, 0.3% hits; in the data active means activation above about 7.5%;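 further: 0% = vehicle and 100% = reference activator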
EBNA-1 inh: blocks EBNA-1 binding to DNA | inhibition, % at 14.8 µM | AID 1950 | 300,000 compounds, 0.34% hits | EBNA-1 DNA binding, fluorescence polarization; in the data active means inhibition above about 28%
PP5 primary: blocks human protein phosphatase 5 activity; P53041; purified PP5c, OMFP substrate fluorescence; inhibition, % at 6.7 µM; 320,000 compounds, 0.18% hits;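 active means inhibition above the campaign's mean inhibition across all tested compounds plus 3 SD, cut at about 9.5% in these data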;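 further: 0% = DMSO only and 100% = 100 µM cantharidin control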
Target sequence (P53041 whole entry, looked up): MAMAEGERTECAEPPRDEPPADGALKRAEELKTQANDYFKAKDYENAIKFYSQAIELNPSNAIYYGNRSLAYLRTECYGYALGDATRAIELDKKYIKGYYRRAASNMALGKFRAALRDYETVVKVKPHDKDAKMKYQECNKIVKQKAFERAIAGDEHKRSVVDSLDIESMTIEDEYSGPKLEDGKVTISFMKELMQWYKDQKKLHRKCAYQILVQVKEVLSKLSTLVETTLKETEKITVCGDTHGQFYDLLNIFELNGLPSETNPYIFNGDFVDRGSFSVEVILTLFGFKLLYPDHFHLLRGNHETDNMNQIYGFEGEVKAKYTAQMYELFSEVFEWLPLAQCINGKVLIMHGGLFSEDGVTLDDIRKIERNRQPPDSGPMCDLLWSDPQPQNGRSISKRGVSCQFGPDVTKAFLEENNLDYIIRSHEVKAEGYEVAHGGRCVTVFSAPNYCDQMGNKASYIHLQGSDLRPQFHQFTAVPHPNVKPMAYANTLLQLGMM
ZTA DNA inh: blocks Epstein-Barr virus ZTA, an EBNA-1 counter-screen | P03206 | inhibition, % at 11 µM | ZTA-DNA binding, fluorescence polarization | 320,000 compounds, 0.15% hits; in the data active means inhibition above about 33%
PP1 inh: blocks human PP1-alpha phosphatase, a PP5 counter-screen. purified PP1alpha, OMFP fluorescence. inhibition, % at 6.7 µM. 320,000 compounds, 0.9% hits;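 active means inhibition above the mean inhibition of all tested compounds plus 3 SD, computed separately for each screening campaign, cut at about 15% in these data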
MsrA act confirm: bovine methionine sulfoxide reductase A activation confirmed | shares compounds with MsrA act | purified bovine MsrA, absorbance read-out | activation, % at 10.6 µM | 1,000 compounds, 12% hits; in the data active means activation above about 4%;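 further: enzyme coupled to thioredoxin and thioredoxin reductase with NADPH; 0% = vehicle wells and 100% = reference activator wells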
An asterisk follows results filed as active; x = not tested or not shown. A selection: hits, their analogues and other compounds. The true share with any hit is near 2.3%.

SMILES	MsrA inh	MsrA act	EBNA-1 inh	PP5 primary	ZTA DNA inh	PP1 inh	MsrA act confirm
O=C(COC(=O)c1ccc([N+](=O)[O-])s1)NCc1ccccc1	-0.5	8.4*	1.4	3.0	-11.6	0.6	2.0
S=c1[nH]c2cc(Cl)ccc2s1	0.7	12.1*	1.2	0.0	8.5	-1.8	4.8*
Cc1ccc(S(=O)(=O)N(CC(=O)Nc2ccccc2C(=O)O)c2ccccc2)cc1	1.6	7.8*	-0.6	0.2	-6.0	0.8	-3.4
O=C1CN(C(=O)c2ccc(Br)o2)C(c2ccccc2)c2cc(F)ccc2N1 (configuration not stated)	-0.1	12.3*	0.5	0.8	5.5	3.2	-2.5
CC(C)CNS(=O)(=O)c1ccc(CCC(=O)NCCc2ccccc2)cc1	-1.4	0.8	10.4	-0.9	7.0	-2.1	x
O=S1(=O)N[C@H](c2ccccc2)COc2cc(Br)ccc21	-0.3	x	x	x	x	x	x
O=C(O)c1ccc(N2C(=O)/C(=C\c3ccccc3)N=C2c2ccccc2)cc1	1.1	-4.7	6.6	1.9	-5.3	-0.6	x
O=C(NCC1CCCCC1)c1csc([C@@H]2C[C@H](O)[C@@H](CO)O2)n1	0.1	-3.3	x	x	x	x	x
CCN(CC)CCCN(Cc1cc2cc3c(cc2[nH]c1=O)OCO3)C(=S)NCCCOC	4.4	-12.3	-0.1	2.7	-1.5	-0.9	x
COc1ccc(S(=O)(=O)N2CCOCC2)cc1NC(=O)COC(=O)c1ccc([N+](=O)[O-])s1	x	19.8*	x	x	x	x	10.7*
COC(=O)Cc1nnn2c1[C@@H](C)[C@@H](c1ccccc1Br)O[C@@H](C)C2	-0.7	x	x	x	x	x	x
Fc1cccc(Nc2nc3ccccc3n3nnnc23)c1	3.2	-6.7	9.2	1.0	-4.5	-0.1	x
c1ccc(-c2cc3c(N4CCOCC4)ncnc3s2)cc1	2.3	8.0*	4.8	-1.0	6.3	2.2	-3.1
OC(c1ccc(F)c(F)c1)c1nc(-c2ccc3ccccc3c2)cs1 (configuration not stated)	-0.8	9.2*	x	x	x	x	0.6
Cc1ccc(-c2nc3ccccc3n2C)o1	-0.6	-1.0	7.3	1.4	0.3	5.3	x
COc1ccc(/C=C2\SC(=S)N(CCC(=O)Nc3ccccc3C(=O)O)C2=O)cc1	0.4	-8.9	-4.7	1.1	1.7	-3.0	x
Cc1noc(C)c1NC(=O)N(C)C[C@H]1Oc2ccc(NC(=O)Nc3ccc(C(F)(F)F)cc3)cc2C(=O)N([C@H](C)CO)C[C@@H]1C	-0.6	19.3*	x	x	x	x	0.0
CNC(=O)C[C@H]1C(=O)N(c2ccc(OC)cc2)C[C@@H]1C	-1.0	-0.6	x	x	x	x	x
O=C1NC(Cc2ccccc2)c2nc3cc(F)c(F)cc3c(=O)n2-c2ncccc21 (configuration not stated)	0.6	9.7*	x	x	x	x	1.2
NC(=O)c1cccc(-c2cnc3c(Nc4cccc(OC(F)(F)C(F)F)c4)nccn23)c1	-1.1	-8.5	x	x	x	x	x
COc1ccc(/C=C/C(=O)NCCc2ccc(S(N)(=O)=O)cc2)cc1	0.1	12.5*	10.9	-0.5	2.3	-5.0	-4.7
CCN1C(=O)N(C)[C@@H](c2ccccc2)C(C(=O)OC)=C1C	0.1	9.3*	5.8	0.1	11.6	-3.8	-4.4
CC1(C)CC(=O)c2sc(NC(=O)CN3CCOCC3)nc2C1	1.0	-2.2	7.2	-0.4	-4.4	1.2	x
COc1ccc(C(CNC(=O)c2cccc(N(C)C)c2)N2CCCC2)cc1 (configuration not stated)	1.9	9.0*	-6.7	1.4	9.6	1.3	-0.1
COc1ccc(C(=O)OCC(=O)Nc2sccc2C(N)=O)cc1[N+](=O)[O-]	4.0	1.3	x	1.4	16.8	1.7	x
SMILES	MsrA inh	MsrA act	EBNA-1 inh	PP5 primary	ZTA DNA inh	PP1 inh	MsrA act confirm
O=C(CCC(=O)N/N=C/c1c[nH]c2ccccc12)NCc1ccccc1	0.5	-4.4	6.1	4.1	1.9	-5.6	x
CCc1cc2cc(C)cc(C)c2[nH]c1=S	-1.2	-2.0	4.2	-1.6	1.4	-4.8	x
O=C(COC(=O)c1ccc([N+](=O)[O-])s1)Nc1ccccc1	0.3	22.5*	-0.9	1.3	-1.0	0.2	10.6*
Cc1cc(Cl)ccc1OCc1n[nH]c(=S)n1C1CCCCC1	0.0	8.6*	-3.2	3.6	-4.4	8.0	0.3
COC(=O)C[C@@H]1C[C@H]2c3cc(NS(C)(=O)=O)ccc3O[C@H]2[C@H](CO)O1	0.2	1.1	x	x	x	x	x
Cc1c(NC(=S)NNC(=O)CCC(=O)O)c(=O)n(-c2ccccc2)n1C	-1.0	-2.6	0.3	-1.0	7.2	-0.2	x
CCOc1ccc(NC(=O)CSc2ccc(-c3cccnc3)nn2)cc1	-1.3	-5.6	-4.4	2.7	-10.6	4.6	x
Cc1ccc([C@H]2C(C(=O)O)=CC[C@@H](c3ccc(C(C)C)cc3)N2S(=O)(=O)c2ccc(C)cc2)cc1	-1.1	4.8	x	x	x	x	x
COC(=O)CCC(=O)OC1(C)C(=O)C=C2C=C(C3CC3)N(c3cccc(C#N)c3)C=C2C1=O (configuration not stated)	1.8	0.0	11.6	3.2	-3.2	3.5	x
O=C(CCN1C(=O)COc2ccccc21)N1CCN(c2ccccn2)CC1	-1.2	21.1*	1.1	1.6	8.8	-1.9	-1.1
N#Cc1ccccc1OCCCN1CCC(C(O)(c2ccccc2)c2ccccc2)CC1	-1.4	8.3*	x	x	x	x	-2.1
COc1ccc(/C(C)=N/NC(=O)CNC(=O)c2ccco2)c(OC)c1	-0.8	8.6*	8.2	0.9	10.4	-3.3	-3.1
Cc1c(Cl)cccc1Nc1n[nH]c(=S)s1	1.1	9.6*	x	x	x	x	-0.2
O=C(Nc1nc(-c2cccs2)cs1)c1ccc(S(=O)(=O)N2CCCCC2)cc1	0.5	-1.4	-4.7	-1.7	-5.6	7.0	x
COc1ccc(CC(=O)NCC2CCCN(Cc3ccccc3OC)C2)cc1 (configuration not stated)	-0.6	-3.2	3.9	3.2	-7.4	-14.9	x
O=C(CC(c1ccccc1)c1cc(Cl)ccc1O)N1CCOCC1 (configuration not stated)	-0.2	9.8*	1.0	2.3	7.9	-0.7	-0.3
Cc1cccc(Nc2ncnc(N)n2)c1	2.2	13.2*	-4.4	1.5	-14.7	-3.9	-1.4
O=C(Nc1ccccc1F)C1CCCN1S(=O)(=O)c1cccc2nsnc12 (configuration not stated)	-0.2	-3.5	5.6	1.1	-0.6	-1.9	x
CCN(CC)c1ccc(/C=N/Nc2ccc(C)cc2)c(O)c1	4.5	-4.0	0.3	-1.9	11.6	-0.1	x
N#Cc1cccc(-c2nnc(SCc3ccccc3C#N)o2)c1	-0.2	14.3*	-7.0	-6.5	-11.3	-2.5	2.1
CC(C)(C)NC(=O)/C=C/c1ccc(C(F)(F)F)cc1	0.1	8.2*	2.6	1.2	-11.1	-2.2	-1.4
